{"source": "PubChem BioAssay AID2685", "about": "(National Center for Advancing Translational Sciences (NCATS), 2010)", "note": "In all, about 320,000 compounds went through this assay and about 2,100 (0.66%) were called active. Inconclusive results (about 53%) are left out. Calls come from the whole dose curve; as a rule, active = well fitted inhibition curve with a large enough effect in the signal ratio, with a control signal flat (not every such curve was filed as active); inconclusive = small, poorly fitted or top-dose-only effect, or effect the other way, or a change in a side signal; inactive = flat fitted curve, though single readings scatter; the % refers to the signal ratio. The list comes from a sample in which actives are over-represented; it also holds similar structures and randomly drawn compounds. Potency is the fitted concentration of half-maximal effect.", "data": [{"assay": "qHTS Assay for Lipid Storage Modulators in Drosophila S3 Cells;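 for cell number change: cells counted by Cell Tracker Red CMTPX staining in the red channel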; for lipid storage change, negative = inhibition: % is set by controls: 0 for no effect and ±100 for the full control effect", "conditions": "BODIPY lipid droplet fluorescence, 18-24 h, cells fed with added oleic acid; cell number change: measured here: cell count max response; series mostly up to 46.1 µM; lipid storage change, negative = inhibition: at the top concentration", "in_short": "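Drosophila S3 cells got compounds at several concentrations plus oleic acid (400 uM solution). Laser-scanning cytometry with 488 nm excitation read lipid droplets at 500-530 nm and cells at 575-640 nm. Percent activity was relative to 20 uM Triacsin C.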", "units": {"cell number change": "%"}, "values": [{"smiles": "CC(C)NC(=O)C(c1ccc(F)cc1)N(C(=O)CCC(=O)Nc1ccccn1)c1cccc(F)c1", "note": "(stereo not drawn)", "outcome": "inactive", "cell number change": 7.14}, {"smiles": "Cc1ccc(-c2c(C(=O)N/N=C/c3ccco3)nnn2-c2nonc2N)cc1", "outcome": "inactive", "cell number change": -15}, {"smiles": "Cc1cc(C(=O)N/N=C/c2c(CO)cnc(C)c2O)c2ccccc2n1", "Potency": "5.17 µM (active)", "cell number change": -19.9}, {"smiles": "COc1ccc(CCN(Cc2cc3ccc(C)cc3[nH]c2=O)C(C)=O)cc1OC", "outcome": "inactive"}, {"smiles": "CCN(CC)C(=O)c1ccc2nc(-c3ccccc3)c(-c3ccccc3)nc2c1", "lipid storage change, negative = inhibition": "15.6% (inactive)", "cell number change": -0.854}, {"smiles": "COc1cccc(NC(=O)CN(C)C(=O)CSc2ccc3c(c2)OCCO3)c1", "lipid storage change, negative = inhibition": "18% (inactive)", "cell number change": 2.81}, {"smiles": "CN(C)CCOc1ccc(C(C)(C)c2ccccc2)cc1", "lipid storage change, negative = inhibition": "13.9% (inactive)", "cell number change": 10.7}, {"smiles": "CCC1CN(C(=O)N2CCC(C(=O)NCCc3ccc(OC)cc3OC)CC2)c2ccccc2O1", "note": "(stereo not drawn)", "Potency": "5.17 µM (active)", "cell number change": 1.47}, {"smiles": "CCn1ncc(-c2csc(N)n2)c1C", "lipid storage change, negative = inhibition": "9.04% (inactive)", "cell number change": 9.82}, {"smiles": "O=C(Nc1cccc(-n2cnnn2)c1)c1cccc(Cl)c1", "Potency": "14.6 µM (active)", "cell number change": -16}, {"smiles": "CCN1CCN(CC(O)COCCOc2ccc(Br)cc2)CC1", "note": "(stereo not drawn)", "lipid storage change, negative = inhibition": "-7.14% (inactive)", "cell number change": 4.7}, {"smiles": "Cc1ccccc1NC(=O)CCc1nnc2ccc(N3CCC4(CC3)OCCO4)nn12", "lipid storage change, negative = inhibition": "-6.37% (inactive)", "cell number change": 15.5}, {"smiles": "Cc1cc(=O)n(C)c(=O)n1CCCCOc1cccc([N+](=O)[O-])c1", "lipid storage change, negative = inhibition": "11.3% (inactive)", "cell number change": 11.9}, {"smiles": "O=C(N/N=C/c1cccc([N+](=O)[O-])c1)c1ccc2c(c1)OCCO2", "lipid storage change, negative = inhibition": "-0.131% (inactive)", "cell number change": 23.7}, {"smiles": "Cc1ccc(C=Nc2ccccc2C(N)=O)o1", "lipid storage change, negative = inhibition": "8.66% (inactive)", "cell number change": -8.21}, {"smiles": "O=C1CN(C(=O)/C=C/c2cc(Br)ccc2F)CCN1", "outcome": "inactive", "cell number change": 13.8}, {"smiles": "CC(=O)c1ccc(S(=O)(=O)N2CCN(CC(=O)Nc3ccccc3C(=O)NC3CC3)CC2)cc1", "Potency": "6.51 µM (active)", "cell number change": -1.96}, {"smiles": "C[C@H]1CN=C2N(CCNC(=O)CCC3CCCCC3)[C@H](Cc3ccc(O)cc3)CN21", "outcome": "inactive", "cell number change": -4.68}, {"smiles": "CC(C)(C)NC(=O)c1cc(-c2ccccc2)n[nH]1", "lipid storage change, negative = inhibition": "4.25% (inactive)"}, {"smiles": "O=C(COc1ccc(S(=O)(=O)Nc2ccccc2)cc1)NCc1cccnc1", "lipid storage change, negative = inhibition": "-1.07% (inactive)", "cell number change": -1.79}, {"smiles": "CC(C)CNC(=O)NC(=O)COC(=O)C1CSC2(c3ccc(F)cc3)CCC(=O)N12", "note": "(stereo not drawn)", "lipid storage change, negative = inhibition": "-8.94% (inactive)", "cell number change": 5.71}, {"smiles": "CCOc1ncccc1C(=O)Nc1cccc(C(=O)Nc2cccc(S(=O)(=O)CCO)c2)c1", "lipid storage change, negative = inhibition": "-0.285% (inactive)", "cell number change": -9.36}, {"smiles": "Cc1cc(C)nc(NS(=O)(=O)c2ccc(NC(=O)Nc3ccccc3F)cc2)n1", "lipid storage change, negative = inhibition": "-5.13% (inactive)", "cell number change": -10.1}, {"smiles": "COc1ccc(/C=C2\\N=C(c3ccccc3)N(c3ccc(C(=O)O)cc3)C2=O)cc1OC", "outcome": "inactive"}, {"smiles": "Cc1c(OCC(=O)NCC(O)c2ccccc2)ccc2c3c(c(=O)oc12)CCCC3", "note": "(stereo not drawn)", "outcome": "inactive", "cell number change": -19.4}, {"smiles": "CC(=O)NCCNC(=O)c1ccc(-n2c(C)ccc2C)cc1", "lipid storage change, negative = inhibition": "6.73% (inactive)", "cell number change": -0.679}, {"smiles": "COc1ccc(C)cc1NC(=O)c1ccccc1NS(=O)(=O)c1ccc(Cl)s1", "lipid storage change, negative = inhibition": "9.92% (inactive)"}, {"smiles": "CCC(=O)N(c1ccc(C(=O)O)cc1)c1nc(-c2ccc(OC)cc2)c(C)s1", "lipid storage change, negative = inhibition": "1.19% (inactive)", "cell number change": -9.44}, {"smiles": "O=S(=O)(Nc1ccc(-n2cnnn2)cc1)c1ccc(Cl)cc1", "outcome": "inactive", "cell number change": -6.89}, {"smiles": "CN1C(C(=O)NCc2ccco2)CC2Cn3c(nc4cc5ccccc5cc43)C21", "note": "(stereo not drawn)", "lipid storage change, negative = inhibition": "11.7% (inactive)", "cell number change": 2.89}, {"smiles": "CCCN1CCN(C(=O)c2noc3c2COc2ccc(C)cc2-3)CC1", "lipid storage change, negative = inhibition": "-30.8% (inactive)", "cell number change": -19.6}, {"smiles": "COC(=O)c1ccc2c(=O)n(-c3ccccc3)c(=S)[nH]c2c1", "lipid storage change, negative = inhibition": "11.6% (inactive)", "cell number change": 5.89}, {"smiles": "N/C(=N\\OC(=O)c1cccc2ccccc12)c1cccnc1", "lipid storage change, negative = inhibition": "21.2% (inactive)", "cell number change": 18.1}, {"smiles": "Cn1cc(Br)c(NS(=O)(=O)c2ccc(Cl)s2)n1", "lipid storage change, negative = inhibition": "-10.7% (inactive)", "cell number change": 7.84}, {"smiles": "O=C(CSc1nnc(-c2cccnc2)n1CCN1CCCCC1)Nc1cccc(Cl)c1", "lipid storage change, negative = inhibition": "0.818% (inactive)", "cell number change": 11.7}, {"smiles": "COc1ccccc1C1(CC(=O)Nc2nccs2)CCOC(C(C)C)C1", "note": "(stereo not drawn)", "lipid storage change, negative = inhibition": "-11.8% (inactive)"}, {"smiles": "O=C(COC(=O)COc1ccc(Nc2ccccc2)cc1)NCc1ccco1", "lipid storage change, negative = inhibition": "-4.12% (inactive)", "cell number change": 8.25}, {"smiles": "Cc1ccc(/C=N/N2CCN(Cc3ccc(Cl)cc3)CC2)o1", "lipid storage change, negative = inhibition": "-1.89% (inactive)", "cell number change": -6.6}, {"smiles": "COc1ccc(NC(=O)CCS(=O)(=O)c2ccc(Cl)cc2)cc1", "outcome": "inactive"}, {"smiles": "COc1ccc2nc(NNC(=O)c3cc(=O)c4ccccc4o3)sc2c1", "Potency": "5.17 µM (active)", "cell number change": 1.29}, {"smiles": "COC(=O)c1sc(=S)n(-c2ccccc2)c1N", "Potency": "11.6 µM (active)"}, {"smiles": "Oc1c(N=Nc2ccc(F)cc2)ccc2ccccc12", "Potency": "4.11 µM (active)", "cell number change": -26.4}, {"smiles": "O=c1c2cnn(-c3ccccc3)c2ncn1Cc1ccccc1", "lipid storage change, negative = inhibition": "1.05% (inactive)", "cell number change": -12.8}, {"smiles": "Cc1ccc(S(=O)(=O)N2CCC(C(=O)OCC(=O)N3CCc4ccccc43)CC2)cc1", "Potency": "7.31 µM (active)", "cell number change": -18.3}, {"smiles": "Cc1cc(NC(=O)CSCC(=O)Nc2nc3ccc(F)cc3s2)no1", "Potency": "11.6 µM (active)", "cell number change": 9.73}, {"smiles": "COc1ccccc1NC(=S)NCc1ccc(Cl)cc1", "lipid storage change, negative = inhibition": "12.7% (inactive)", "cell number change": 8.81}, {"smiles": "CC(C)C(NC(=O)OCc1ccccc1)C(=O)NCc1ccc(C(=O)O)cc1", "note": "(stereo not drawn)", "outcome": "inactive", "cell number change": 18}, {"smiles": "CC(=O)NCCc1nc2cc(NC(=O)c3cccc([N+](=O)[O-])c3)ccc2n1C", "lipid storage change, negative = inhibition": "13.5% (inactive)"}]}]}
